# Active and inactive are the calls of the source.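 Rule for the calls, unless noted: active = NADPH fluorescence slope more negative than the mean of all samples by about 3 SD, 99.7% confidence; inactive = the rest.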
# Tests used:
# [1] = endothelial E-selectin expression blockers – imaging, HUVEC, immunofluorescence, MLSMR starter and 10KST1 sets, primary screen (AID 487;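 active = visually confirmed hit in the image check and inhibition above 20%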;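 for inhibition: signal is fraction of cell area covered by stained E-selectin grains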;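 for nuclei count: 100% = median nuclei count of all wells on the same plate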); details: HUVEC TNFalpha-induced E-selectin immunofluorescence imaging, at 2 µM; inhibition: stronger effect = higher value; nuclei count: measured here: cell number, toxicity
# [2] = Primary imaging screen for DUSP6 inhibitors that restore phospho-Erk in transfected HeLa cells, chemical complementation (AID 609;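 active = compounds giving at least 50% inhibition in the cell-based MKP-3 phosphatase rescue imaging test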;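 for inhibition: phospho-Erk level distribution per well compared with pooled transfected vehicle control wells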); details: HeLa MKP-3 transfected, phospho-Erk imaging KS statistic, at 10 µM, cells stimulated with TPA for 15 min
# [3] = target: Dual specificity protein phosphatase 6 (Homo sapiens) (UniProt Q16828); experiment: as above; details: HeLa MKP-3 transfected, phospho-Erk imaging KS statistic; at 10 µM; stronger effect = higher value; cells stimulated with TPA for 15 min
# Sequence of Dual specificity protein phosphatase 6 (Homo sapiens) (Q16828 whole entry, looked up): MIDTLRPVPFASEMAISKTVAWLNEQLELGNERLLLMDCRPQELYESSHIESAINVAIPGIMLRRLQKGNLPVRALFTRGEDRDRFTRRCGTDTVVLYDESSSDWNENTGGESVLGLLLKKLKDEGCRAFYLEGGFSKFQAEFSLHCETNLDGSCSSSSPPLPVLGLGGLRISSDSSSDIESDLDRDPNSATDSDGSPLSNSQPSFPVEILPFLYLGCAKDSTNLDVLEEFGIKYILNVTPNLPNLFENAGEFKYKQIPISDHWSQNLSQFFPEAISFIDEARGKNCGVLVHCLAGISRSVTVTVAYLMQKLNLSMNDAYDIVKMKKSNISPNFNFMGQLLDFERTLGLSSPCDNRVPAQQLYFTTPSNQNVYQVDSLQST
# [4] = target: Voltage-gated potassium channel subunit beta-2 (Rattus norvegicus) (UniProt P62483); experiment: inhibitors of rat Kvbeta2 reductase activity – biochemical, NADPH fluorescence, primary screen (AID 622;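 active = fluorescence slope higher than the sample average by over 3 SD, cut at about -0.22 in these data, passing the limit was not always enough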;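 note: slope of raw intensity against log time taken from 70 to 1610 s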); details: recombinant KvBeta, 4-cyanobenzaldehyde reduction, at 10 µM, stronger effect = higher value
# Sequence of Voltage-gated potassium channel subunit beta-2 (Rattus norvegicus) (P62483 whole entry, looked up): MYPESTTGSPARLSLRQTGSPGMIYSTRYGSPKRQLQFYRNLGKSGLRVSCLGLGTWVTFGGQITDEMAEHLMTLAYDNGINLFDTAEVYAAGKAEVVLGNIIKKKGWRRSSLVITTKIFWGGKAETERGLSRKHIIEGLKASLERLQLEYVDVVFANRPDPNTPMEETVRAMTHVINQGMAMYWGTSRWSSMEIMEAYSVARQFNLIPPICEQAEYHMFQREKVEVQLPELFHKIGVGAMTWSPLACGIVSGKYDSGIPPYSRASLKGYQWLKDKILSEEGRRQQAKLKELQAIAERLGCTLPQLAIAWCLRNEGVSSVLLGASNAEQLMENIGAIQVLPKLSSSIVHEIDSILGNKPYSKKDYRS
# [5] = target: Voltage-gated potassium channel subunit beta-2 (Rattus norvegicus) (UniProt P62483); experiment: enhancers of rat Kvbeta2 NADPH turnover – biochemical, NADPH fluorescence, primary screen (AID 623); details: Recombinant KvBeta, NADPH fluorescence decrease slope, 10 min; at 10 µM; stronger effect = lower value;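 note: fluorescence intensity change per second fitted from 20 to 320 s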
# [6] = target: Muscarinic acetylcholine receptor M4 (Homo sapiens) (UniProt P08173); experiment: M4-linked GIRK flux change, two-sided – cell-based, HEK293 M4/GIRK, thallium flux, BTC-AM, M4 allosteric agonist project, primary screen (AID 625;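 active = fluorescence slope after compound addition differing from the mean of all tested samples at 99.7% confidence, mostly higher but some lower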;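 note: thallium influx through GIRK channels coupled to M4 in HEK293 cells with BTC-AM dye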); details: at 10 µM, actives lie on both sides
# Sequence of Muscarinic acetylcholine receptor M4 (Homo sapiens) (P08173 whole entry, looked up): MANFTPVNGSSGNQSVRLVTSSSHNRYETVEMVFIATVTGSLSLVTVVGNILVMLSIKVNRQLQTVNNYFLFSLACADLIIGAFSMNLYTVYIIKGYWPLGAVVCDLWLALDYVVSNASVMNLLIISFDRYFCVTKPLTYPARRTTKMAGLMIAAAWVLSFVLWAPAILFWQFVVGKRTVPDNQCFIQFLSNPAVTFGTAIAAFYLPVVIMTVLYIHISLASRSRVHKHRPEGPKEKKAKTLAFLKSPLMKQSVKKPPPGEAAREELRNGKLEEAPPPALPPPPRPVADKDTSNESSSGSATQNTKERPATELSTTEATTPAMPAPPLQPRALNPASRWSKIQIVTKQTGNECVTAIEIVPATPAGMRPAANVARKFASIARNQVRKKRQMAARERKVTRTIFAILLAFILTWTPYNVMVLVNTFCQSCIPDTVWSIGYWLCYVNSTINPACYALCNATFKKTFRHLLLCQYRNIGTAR
# [7] = inhibitors of larval lipid processing in zebrafish, primary screen, whole organism, PED6 fluorescence, gall bladder and intestine (AID 686;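 active = a full or partial loss of lipid-probe fluorescence in the fish gall bladder, intestine or both, judged by eye; inactive = no fluorescence loss, or compound toxic to the fish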;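 note: larvae 5 to 7 days old with five fish per well; signal comes from phospholipase A2 cleavage of quenched PED6 carried via bile; overnight exposure to compound and PED6 before scoring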); details: Zebrafish larvae PED6 lipid processing, fluorescence scoring; screened at 20 µM (by protocol)
# [8] = loss of swimming-algae plug formation – whole organism, Chlamydomonas reinhardtii, WT vs cilia-less mutant, absorbance, 96-well, primary screen (AID 463189;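 active = inhibition at or above 50% relative to wild type and mutant plate controls; inactive = inhibition below 50%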;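 note: 0% = wild type cc124 cells in DMSO and 100% = ciliumless bld1 mutant cells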); details: Chlamydomonas reinhardtii gravitaxis, OD600 absorbance, 2 days; at 10 µM; stronger effect = higher value
# [9] = target: Alpha-2C adrenergic receptor (Homo sapiens) (UniProt P18825); experiment: compounds altering alpha2C-coupled GIRK flux – cell-based, HEK293 alpha2C/GIRK1/2, thallium flux, primary screen (AID 624;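 active = fluorescence slope after compound addition differing from the mean of all screened samples at 99.7% confidence, in either direction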;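 note: slope of fluorescence ratio to pre-addition baseline per second over 15 to 24 s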); details: thallium flux BTC fluorescence, at 10 µM, actives lie on both sides
# Sequence of Alpha-2C adrenergic receptor (Homo sapiens) (P18825 whole entry, looked up): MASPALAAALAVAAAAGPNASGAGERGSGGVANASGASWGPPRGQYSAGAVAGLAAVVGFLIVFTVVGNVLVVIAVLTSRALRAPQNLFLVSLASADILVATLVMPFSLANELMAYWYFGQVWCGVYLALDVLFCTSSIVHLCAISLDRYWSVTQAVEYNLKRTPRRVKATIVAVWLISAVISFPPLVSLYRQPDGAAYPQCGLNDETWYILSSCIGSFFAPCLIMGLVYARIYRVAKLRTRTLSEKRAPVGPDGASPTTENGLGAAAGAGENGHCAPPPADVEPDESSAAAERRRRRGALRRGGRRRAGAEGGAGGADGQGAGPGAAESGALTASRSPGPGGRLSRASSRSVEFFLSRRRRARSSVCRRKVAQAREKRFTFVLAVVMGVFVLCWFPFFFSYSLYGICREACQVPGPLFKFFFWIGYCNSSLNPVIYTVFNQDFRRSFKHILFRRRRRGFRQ
# [10] = blockers of RIG-like receptor reporter activation – cell-based, Sendai virus stimulus, luciferase, 10K MLSCN set, TLR/RLR signaling modifier project, primary screen (AID 602276;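 active = inhibition at or above 50% at 10 µM; inactive = inhibition below 50%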;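 note: firefly luciferase from ISG56 promoter only with Renilla not read in this screen; 0% = Sendai virus plus DMSO and 100% = medium plus DMSO without virus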); details: HEK293 RL24 IRF3 luciferase reporter, at 10 µM, stronger effect = higher value
# [11] = TLR3 IRF3 reporter activation blockers – cell-based, poly I:C stimulus, luciferase, 10K MLSCN set, primary screen (AID 602277;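 active = inhibition of the reporter signal at or above 50%; inactive = inhibition below 50%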); details: HEK293-TLR3 RL24 IRF3 luciferase reporter, at 10 µM, stronger effect = higher value
# [12] = measured here: cell density z-score
# [13] = measured here: nuclear c-Myc green intensity z-score
# [14] = measured here: nuclear pErk red intensity z-score, stronger effect = higher value
Structure (SMILES),inhibition [1],nuclei count [1] [%],"z-score [2, 12]","z-score [2, 13]","z-score [2, 14]",inhibition [3],fluorescence slope [4],NADPH fluorescence slope [5],fluorescence slope [6],outcome [7],inhibition [8],slope [9],inhibition [10],inhibition [11]
CC(C)CCOc1ccc(Cl)cc1CN1CCOCC1,-12.9% (inactive),146,-1.08,-0.136,-0.739,-3.98% (inactive),-0.378 (inactive),-7.1e-06 (inactive),0.00465 (inactive),inactive; toxic,106% (active),,,
O=C(CCN1CCc2ccccc21)c1ccc2c(c1)OCCO2,-46.2% (inactive),144,-0.121,-0.0206,-0.911,-0.159% (inactive),-0.436 (inactive),-2.2e-05 (inactive),0.00393 (inactive),inactive,3.69% (inactive),,,
CCCOc1ccc(Cl)cc1CN1CCOCC1,-21.7% (inactive),67.6,0.154,-1.58,-0.239,20.8% (inactive),-0.499 (inactive),-3e-05 (inactive),0.0115 (inactive),inactive,32.2% (inactive),,,
O=C(Oc1ccccc1)c1c(Cl)cccc1P(=O)(O)O,-22.4% (inactive),146,-1.16,0.0504,-1.03,-0.159% (inactive),-0.396 (inactive),-2.5e-05 (inactive),0.00459 (inactive),inactive,-7.77% (inactive),,,
COc1ccc(C(=O)NCC(=O)n2nc(C)cc2C)cc1OC,-38.7% (inactive),95.9,-0.145,0.45,-1.73,3.66% (inactive),-0.415 (inactive),-1.8e-05 (inactive),0.00491 (inactive),inactive,-5.61% (inactive),,,
COc1ccc[nH]c1=O,-53.5% (inactive),156,-0.586,0.536,-1.08,11.3% (inactive),-0.41 (inactive),-4.9e-05 (inactive),0.00623 (inactive),inactive,14.4% (inactive),,,
COc1ccc(C(=O)C2CCCCC2=O)cc1 (stereo unspecified),43.3% (inactive),127,-0.682,-0.8,1.6,-2.07% (inactive),-0.407 (inactive),-7e-05 (inactive),0.00364 (inactive),inactive,20% (inactive),,,
CCCc1nnc(SCc2ccc(OCC)cc2)n1N,-86% (inactive),147,-0.133,1.35,1.37,7.48% (inactive),-0.421 (inactive),-1.6e-05 (inactive),0.00481 (inactive),inactive,28.9% (inactive),,,
CCOC(=O)c1cc(CC)sc1NC(=O)C1CC1,5.7% (inactive),151,0.13,-0.277,0.203,1.75% (inactive),-0.369 (inactive),-6.8e-05 (inactive),0.0058 (inactive),inactive,-9.3% (inactive),,,
O=C(CCN1CCc2ccccc2CC1)c1ccc2c(c1)OCCO2,-194% (inactive),154,1.21,0.758,0.122,9.39% (inactive),-0.406 (inactive),-5.2e-05 (inactive),0.00461 (inactive),inactive,40.1% (inactive),,,
Cc1cc(N/C=C/C(=O)c2cccc3ccccc23)no1,-51% (inactive),95.6,-0.324,0.59,-0.55,13.2% (inactive),-0.396 (inactive),-2.3e-06 (inactive),0.00616 (inactive),inactive,-11.1% (inactive),,,
CCOC(=O)c1ccc(CSc2ncn[nH]2)o1,-61.8% (inactive),156,0.633,-0.893,-0.304,17% (inactive),-0.407 (inactive),-3.4e-05 (inactive),0.00583 (inactive),inactive,10.3% (inactive),,,
COc1cccc(C(=O)OCCN(C)C(C)(C)C)c1,-23.7% (inactive),128,0.369,1.71,-0.0558,17% (inactive),-0.414 (inactive),-3.4e-05 (inactive),0.00557 (inactive),inactive,31.9% (inactive),,,
CN(C)/C=C1\N=C(c2cccs2)OC1=O,-85.3% (inactive),178,-0.766,-0.714,0.335,1.75% (inactive),-0.406 (inactive),-4e-05 (inactive),0.00407 (inactive),inactive,26.8% (inactive),,,
CCC1=Nc2ccccc2NC2=C1C(=O)CCC2,-65.4% (inactive),87.8,-1.25,0.203,-0.00909,3.66% (inactive),-0.427 (inactive),-3.7e-05 (inactive),0.00568 (inactive),inactive,23.6% (inactive),,,
CCOC(=O)C(Oc1ccc(=O)[nH]n1)C(C)=O (stereo unspecified),-70.7% (inactive),105,-0.778,0.196,-1.16,22.7% (inactive),-0.398 (inactive),-7.7e-06 (inactive),0.00606 (inactive),inactive,-3.15% (inactive),,,
Clc1ccc2nc(N3CCNCC3)nc(-c3ccccc3)c2c1,14.5% (inactive),144,0.81,-0.0975,1.71,7.48% (inactive),-0.23 (inactive),-6.4e-06 (inactive),0.00627 (inactive),inactive,151% (active),,,
c1ccc2c(c1)nc(CN1CCOCC1)n1c3ccccc3nc21,-88% (inactive),174,-0.838,-0.224,1.09,-3.98% (inactive),-0.309 (inactive),-2.8e-05 (inactive),0.00659 (inactive),inactive,-4.79% (inactive),,,
CCOC(=O)C1CCCN(C(=O)c2cc3c(-c4cccc(OC)c4)nn(C)c3s2)C1 (stereo unspecified),,,,,,,-0.355 (inactive),-3.7e-05 (inactive),,inactive,,0.00666 (inactive),-33.2% (inactive),39.4% (inactive)
Cn1c(=O)oc2cc(S(=O)(=O)NCCC(=O)N3CCc4ccccc4C3)ccc21,,,,,,,-0.514 (inactive),-9.1e-05 (inactive),,,,0.00621 (inactive),13.9% (inactive),18.7% (inactive)
O=C(CSc1nc2c(sc3ccccc32)c(=O)n1Cc1ccco1)NCC1CCCO1 (stereo unspecified),,,,,,,-0.58 (inactive),-4.5e-05 (inactive),0.00708 (inactive),,,,19.7% (inactive),20.3% (inactive)
CCCN1Cc2cccc(C(=O)NCc3cccs3)c2C1=O,,,,,,,-0.393 (inactive),-4e-05 (inactive),,inactive,,0.00508 (inactive),3.53% (inactive),2.96% (inactive)
CCOC(=O)C1CCCN(c2cc(=O)n(Cc3ccc(F)cc3)c(=O)[nH]2)C1 (stereo unspecified),,,,,,,-0.387 (inactive),-1.6e-05 (inactive),0.0077 (inactive),,,,11.9% (inactive),19.7% (inactive)
CN1[C@@H]2CC(OC(=O)[C@H](CO)c3ccccc3)C[C@H]1[C@@H]1O[C@@H]12 (stereo partly specified),-56.4% (inactive),129,0.18,-0.245,-0.715,15.3% (inactive),-0.461 (inactive),-3e-05 (inactive),,,,0.00551 (inactive),2.34% (inactive),25.9% (inactive)
O=C(NC1CCCCCC1)C1c2ccccc2C(=O)N1Cc1cccnc1 (stereo unspecified),,,,,,,-0.575 (inactive),1.2e-05 (inactive),,,,0.00527 (inactive),1.87% (inactive),17.1% (inactive)
CCC(C)(NC(=O)c1ccc(=O)[nH]c1)C(=O)NC1CCCC1 (stereo unspecified),,,,,,,-0.551 (inactive),-5e-05 (inactive),,,,0.00548 (inactive),8% (inactive),24.2% (inactive)

# From PubChem BioAssay
